Hits are enriched below; roughly 2.4% of the tested compounds scored in any of these assays.
CHRM1 PAM = human CHRM1 positive allosteric modulation; P11229; CHO-K1 hM1, Fluo-8 calcium fluorescence, ACh EC20; 0% = ACh EC20, 100% = maximal ACh; activation, % at 3 µM; hit rate 0.088% among 360,000; AID 588819; in the data active means activation above about 19%, passing the limit was not always enough
Target sequence (P11229 whole entry, looked up): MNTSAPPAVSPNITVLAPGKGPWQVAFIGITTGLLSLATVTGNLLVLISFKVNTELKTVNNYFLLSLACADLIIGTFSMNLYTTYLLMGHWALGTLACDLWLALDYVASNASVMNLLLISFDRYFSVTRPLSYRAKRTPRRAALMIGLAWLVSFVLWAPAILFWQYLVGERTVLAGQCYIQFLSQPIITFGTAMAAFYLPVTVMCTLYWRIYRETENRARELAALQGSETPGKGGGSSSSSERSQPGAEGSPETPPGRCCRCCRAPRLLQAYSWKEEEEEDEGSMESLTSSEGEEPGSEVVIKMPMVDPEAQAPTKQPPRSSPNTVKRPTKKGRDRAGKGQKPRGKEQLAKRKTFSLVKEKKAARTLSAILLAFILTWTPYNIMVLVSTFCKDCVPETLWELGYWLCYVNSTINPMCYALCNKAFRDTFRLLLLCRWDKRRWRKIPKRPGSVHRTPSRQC
CHO-K1 Ca ag = M1 agonist counterscreen hit in parental CHO-K1 cells | activation, % at 3 µM | hit rate 0.48% among 360,000 | Fluo-8 calcium fluorescence; scaled to maximal ATP response, vehicle zero; in the data active means activation above about 15%;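 further: untransfected CHO-K1 host cells lacking M1 receptor as counterscreen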
M1 ag = human M1 muscarinic receptor agonism. activation, % at 3 µM. AID 588814. CHO-K1 hM1, Fluo-8 calcium fluorescence, agonist mode; 0% DMSO, 100% acetylcholine EC100. hit rate 0.33% among 360,000;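 active means activation above the run's mean compound activation plus 3 SD, cut at about 16% in these data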;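 further: peak over basal fluorescence ratio within a 140 s kinetic read after compound addition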
CHRM1 antagonist = blocks human M1 muscarinic receptor; hit rate 1.3% among 360,000; P11229; inhibition, % at 3 µM; CHO-K1 hM1, Fluo-8 calcium fluorescence, ACh EC80 antagonist;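 active means percent inhibition above its own plate's cutoff, namely the mean of that plate's compound wells plus 3 SD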;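 further: peak over basal fluorescence ratio during 140 s after agonist addition; 0% = ACh EC80 plus DMSO and 100% = DMSO alone without agonist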
CHO-K1 Ca PAM = M1 PAM counterscreen hit in parental CHO-K1 cells; ATP EC20, Fluo-8 calcium fluorescence; 0% at ATP EC20, 100% at ATP max; activation, % at 3 µM; hit rate 0.02% among 360,000;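 active means activation above the run cutoff, the mean activation of all test compounds plus 3 SD, cut at about 40% in these data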;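 further: peak over basal fluorescence ratio in a 140 s read after ATP addition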
CHO-K1 Ca antag = M1 antagonist counterscreen hit in parental CHO-K1 cells | AID 602250 | inhibition, % at 3 µM | hit rate 0.6% among 360,000 | ATP-induced calcium, Fluo-8 fluorescence;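 active means inhibition above a per-plate cutoff, the plate's mean sample inhibition plus 3 SD, cut at about 24% in these data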;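 further: 0% = DMSO plus EC80 ATP and 100% = DMSO alone without ATP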
The depositor's hits bear a star; / = no result shown.

SMILES	CHRM1 PAM	CHO-K1 Ca ag	M1 ag	CHRM1 antagonist	CHO-K1 Ca PAM	CHO-K1 Ca antag
O=C(Nc1cccc(Cl)c1)OC1CN2CCC1CC2 (stereo not given)	-17.5	16.5*	6.2	37.1	-27.6	44.9*
CC[N+](CC)(CC)CCCOC(=O)C(O)(c1ccccc1)C1CCCCC1 (stereo not given)	-23.2	0.0	-6.2	99.2*	10.7	-2.4
C=CCn1c(O)c(C(CC)=Nc2ccc(N(C)C)cc2)c(=O)[nH]c1=O	4.2	1.7	1.1	-14.4	0.6	-0.2
COc1ccc(CC2(CCc3ccncc3)C(=O)NC(=O)NC2=O)c(OC)c1	5.8	0.0	-2.3	-4.5	12.9	-11.5
C[CH2][Hg][S]c1ccccc1C(=O)O	8.3	-0.1	7.5	-15.6	3.0	5.7
O=C(COc1ccc(Cl)cc1)NC1CN2CCC1CC2 (stereo not given)	-18.6	0.5	-5.3	45.0*	20.6	-2.5
Cc1nn(Cc2ccccc2)c(Cl)c1C(=O)O	8.7	1.0	-3.3	-8.0	18.8	-11.9
CCOC(=O)C1(CCCc2ccccc2)CCN(C2CCCC2)CC1	-17.6	0.8	-13.7	11.8	-2.3	4.5
COc1cc(C)c(CNCCc2c[nH]c3ccccc23)cc1C	4.7	16.0*	-4.4	2.1	-3.1	-0.5
O=C(O)C1CC2(Cl)C(Cl)=C(Cl)C1(Cl)C2(Cl)Cl (stereo not given)	5.3	0.0	-3.2	-6.4	4.5	-4.0
NC(=O)c1ccsc1NC(=O)COC(=O)Cc1ccccc1	-6.2	10.9	3.4	11.2	-7.2	24.6*
Cc1ccc(OCC(=O)N2CCN(Cc3ccc4c(c3)OCO4)CC2)cc1	5.2	0.0	-11.8	-3.7	-18.0	29.6*
OC(Cn1c2ccccc2c2ccccc21)C[n+]1cccc2ccccc21 (stereo not given)	-21.9	-0.1	-6.9	62.6*	24.0	-11.5
CCCCCSc1cc(OC)c(CCNC)cc1OC	-20.0	0.8	-7.7	36.1*	-5.5	7.6
O=c1c2ccccc2nc(/C=C/c2ccc(O)cc2)n1-c1cccc(O)c1	-2.4	3.6	-1.9	5.7	12.6	9.5
CN1C2CCC1CC(OC(=O)c1cccc(O)c1)C2 (stereo not given)	-32.9	0.6	-14.0	59.1*	4.6	0.6
CC/C(=N\Nc1ccccc1)c1c(O)n(C)c(=O)n(C)c1=O	5.9	1.4	-0.5	-7.3	8.8	-3.6
O=C(Nc1ccccc1Cl)OC1CN2CCC1CC2 (stereo not given)	-22.4	4.7	-4.0	54.5*	14.6	-8.2
CN1CCN(c2ccc([N+](=O)[O-])cc2Cl)CC1	1.0	0.8	-4.2	1.7	-6.6	-3.6
C=C1N2CCC(CC2)C1(O)c1ccc(C)c(C)c1 (stereo not given)	-21.9	-0.1	-4.3	72.2*	-17.1	6.2
CCOC(=O)C1(CCc2ccccc2)CCN(C2CCSCC2)CC1	-21.8	0.0	-5.4	52.2*	-1.0	1.1
O=P(O)(Oc1ccccc1)c1ccccc1	-4.8	0.7	-0.9	6.6	10.7	-11.7
CCN(CC)c1ccc(/C=C/[N+](=O)[O-])cc1	-8.1	59.6*	69.9*	53.0*	-2.5	31.0*
CCOP(=S)(OCC)Oc1cc(C)oc(=O)c1Cl	7.5	0.8	-2.5	4.7	14.9	-14.8

Source: PubChem BioAssay (The Scripps Research Institute Molecular Screening Center)
